Laboratory results taken from PubChem BioAssay AID1159580 (chemical genetic matrix, 2015).
“And” between values parts separate entries of the source, which are not always exact repeats. Identical values can stand only once. About 2,000 (36%) of roughly 5,500 compounds were called active. Another 18% or so got no clear call; they are omitted. Cut-off read from the data, not from the text of the source: active = normalized growth mostly below about 0.91 (no sharp cut-off); inconclusive = no clear call, values can overlap the other calls; inactive = mostly above about 0.92. The list shows a part of the results.

Test: chemical genetic growth profiling, strain panel (AID 1159580);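 note: tested at 20 µM; growth read once vehicle control cultures reached saturation at 30 °C; 1 = growth at the plate median or of vehicle wells; lower values mean less growth of the strain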
Settings: growth OD

COc1ccc2c(=O)c(OC)c(-c3ccccc3)oc2c1
normalized growth (S. cerevisiae deletion strains, locus YBR021W, strain FUR4, stronger effect = lower value): 0.758 (active) | normalized growth (S. cerevisiae deletion strains, locus YBR229C, strain ROT2, stronger effect = lower value): 0.966 (inactive) | normalized growth (S. cerevisiae deletion strains, locus YCL029C, strain bik1, stronger effect = lower value): 0.945 (inactive) | normalized growth (S. cerevisiae deletion strains, locus YDL035C, strain GPR1, stronger effect = lower value): 0.83 (active) | normalized growth (S. cerevisiae deletion strains, locus YDL074C, strain BRE1, stronger effect = lower value): 0.713 (active) | normalized growth (S. cerevisiae deletion strains, locus YDL101C, strain DUN1, stronger effect = lower value): 0.855 (active) | normalized growth (S. cerevisiae deletion strains, locus YDL185W, strain tfp1, stronger effect = lower value): 0.951 (inactive) | normalized growth (S. cerevisiae deletion strains, locus YDL192W, strain arf1, stronger effect = lower value): 0.829 (active) | normalized growth (S. cerevisiae deletion strains, locus YDR101C, strain arx1, stronger effect = lower value): 0.855 (active) | normalized growth (S. cerevisiae deletion strains, locus YDR162C, strain NBP2, stronger effect = lower value): 0.68 (active) | normalized growth (S. cerevisiae deletion strains, locus YDR318W, strain mcm21, stronger effect = lower value): 0.863 (active) | normalized growth (S. cerevisiae deletion strains, locus YDR388W, stronger effect = lower value): 0.929 (inactive) | normalized growth (S. cerevisiae deletion strains, locus YDR502C, strain sam2, stronger effect = lower value): 0.836 (active) | normalized growth (S. cerevisiae deletion strains, locus YEL061C, strain CIN8, stronger effect = lower value): 0.891 (active) | normalized growth (S. cerevisiae deletion strains, locus YER110C, stronger effect = lower value): 0.932 (inactive) | normalized growth (S. cerevisiae deletion strains, locus YER155C, strain BEM2, stronger effect = lower value): 0.893 (active) | normalized growth (S. cerevisiae deletion strains, locus YER167W, strain BCK2, stronger effect = lower value): 0.858 (active) | normalized growth (S. cerevisiae deletion strains, locus YGL078C, strain dbp3, stronger effect = lower value): 0.939 (inactive) | normalized growth (S. cerevisiae deletion strains, locus YGL086W, strain mad1, stronger effect = lower value): 0.867 (active) | normalized growth (S. cerevisiae deletion strains, locus YGL248W, strain PDE1, stronger effect = lower value): 0.831 (active) | normalized growth (S. cerevisiae deletion strains, locus YGR078C, strain PAC10, stronger effect = lower value): 0.743 (active) | normalized growth (S. cerevisiae deletion strains, locus YGR135W, strain pre9, stronger effect = lower value): 0.754 (active) | normalized growth (S. cerevisiae deletion strains, locus YGR229C, strain SMI1, stronger effect = lower value): 0.477 (active) | normalized growth (S. cerevisiae deletion strains, locus YGR252W, strain gcn5, stronger effect = lower value): 0.582 (active) | normalized growth (S. cerevisiae deletion strains, locus YHR030C, strain SLT2, stronger effect = lower value): 0.646 (active) and 0.936 (inactive) | normalized growth (S. cerevisiae deletion strains, locus YHR079C, strain IRE1 (second series), stronger effect = lower value): 0.943 (inactive) | normalized growth (S. cerevisiae deletion strains, locus YHR079C, strain IRE1, stronger effect = lower value): 0.925 (inactive) | normalized growth (S. cerevisiae deletion strains, locus YHR094C, strain hxt1, stronger effect = lower value): 0.977 (inactive) | normalized growth (S. cerevisiae deletion strains, locus YHR129C, strain ARP1, stronger effect = lower value): 0.858 (active) | normalized growth (S. cerevisiae deletion strains, locus YHR200W, strain rpn10, stronger effect = lower value): 0.892 (active) | normalized growth (S. cerevisiae deletion strains, locus YIL066C, strain RNR3, stronger effect = lower value): 0.771 (active) | normalized growth (S. cerevisiae deletion strains, locus YIL073C, strain SPO22, stronger effect = lower value): 0.862 (inactive) | normalized growth (S. cerevisiae deletion strains, locus YIL125W, strain kgd1, stronger effect = lower value): 0.975 (inactive) | normalized growth (S. cerevisiae deletion strains, locus YIR030C, strain dcg1, stronger effect = lower value): 0.928 (inactive) | normalized growth (S. cerevisiae deletion strains, locus YJL095W, strain BCK1, stronger effect = lower value): 0.454 (active) and 0.941 (inactive) | normalized growth (S. cerevisiae deletion strains, locus YJL134W, strain LCB3, stronger effect = lower value): 0.951 (inactive) | normalized growth (S. cerevisiae deletion strains, locus YJL168C, strain set2, stronger effect = lower value): 0.97 (inactive) | normalized growth (S. cerevisiae deletion strains, locus YJL187C, strain SWE1 (second series), stronger effect = lower value): 0.859 (active) | normalized growth (S. cerevisiae deletion strains, locus YJR043C, strain POL32, stronger effect = lower value): 0.797 (active) | normalized growth (S. cerevisiae deletion strains, locus YJR066W, strain TOR1, stronger effect = lower value): 0.867 (inactive) | normalized growth (S. cerevisiae deletion strains, locus YJR075W, strain HOC1, stronger effect = lower value): 0.89 (inactive) | normalized growth (S. cerevisiae deletion strains, locus YKL009W, strain mrt4, stronger effect = lower value): 0.901 (inactive) | normalized growth (S. cerevisiae deletion strains, locus YKL068W, stronger effect = lower value): 0.975 (inactive) | normalized growth (S. cerevisiae deletion strains, locus YKL085W, strain MDH1 (second series), stronger effect = lower value): 0.974 (inactive) | normalized growth (S. cerevisiae deletion strains, locus YKL085W, strain MDH1, stronger effect = lower value): 0.974 (inactive) | normalized growth (S. cerevisiae deletion strains, locus YKL190W, strain CNB1, stronger effect = lower value): 0.923 (inactive) | normalized growth (S. cerevisiae deletion strains, locus YKR001C, strain vps1, stronger effect = lower value): 0.848 (active) | normalized growth (S. cerevisiae deletion strains, locus YLR039C, strain RIC1, stronger effect = lower value): 0.906 (inactive) | normalized growth (S. cerevisiae deletion strains, locus YLR058C, strain SHM2, stronger effect = lower value): 0.888 (active) | normalized growth (S. cerevisiae deletion strains, locus YLR102C, strain apc9, stronger effect = lower value): 0.95 (inactive) | normalized growth (S. cerevisiae deletion strains, locus YLR113W, strain HOG1, stronger effect = lower value): 0.931 (inactive) | normalized growth (S. cerevisiae deletion strains, locus YLR262C, strain YPT6, stronger effect = lower value): 0.901 (inactive) | normalized growth (S. cerevisiae deletion strains, locus YLR268W, strain sec22, stronger effect = lower value): 0.866 (active) | normalized growth (S. cerevisiae deletion strains, locus YLR330W, strain CHS5, stronger effect = lower value): 0.752 (active) | normalized growth (S. cerevisiae deletion strains, locus YLR342W, strain FKS1 (second series), stronger effect = lower value): 0.723 (active) | normalized growth (S. cerevisiae deletion strains, locus YLR371W, strain rom2, stronger effect = lower value): 0.794 (active) | normalized growth (S. cerevisiae deletion strains, locus YLR418C, strain cdc73, stronger effect = lower value): 0.532 (active) | normalized growth (S. cerevisiae deletion strains, locus YML016C, strain PPZ1, stronger effect = lower value): 0.947 (inactive) | normalized growth (S. cerevisiae deletion strains, locus YML032C, strain rad52, stronger effect = lower value): 0.723 (active) | normalized growth (S. cerevisiae deletion strains, locus YML124C, strain tub3, stronger effect = lower value): 0.941 (inactive) | normalized growth (S. cerevisiae deletion strains, locus YMR078C, strain ctf18, stronger effect = lower value): 0.893 (active) | normalized growth (S. cerevisiae deletion strains, locus YMR223W, strain ubp8, stronger effect = lower value): 0.845 (active) | normalized growth (S. cerevisiae deletion strains, locus YMR263W, strain SAP30, stronger effect = lower value): 0.845 (active) | normalized growth (S. cerevisiae deletion strains, locus YMR307W, strain GAS1, stronger effect = lower value): 0.658 (inactive) | normalized growth (S. cerevisiae deletion strains, locus YNL067W, strain RPL9B, stronger effect = lower value): 0.856 (active) | normalized growth (S. cerevisiae deletion strains, locus YNL183C, strain NPR1, stronger effect = lower value): 0.916 (inactive) | normalized growth (S. cerevisiae deletion strains, locus YNL233W, strain BNI4, stronger effect = lower value): 0.717 (active) | normalized growth (S. cerevisiae deletion strains, locus YNL250W, strain rad50, stronger effect = lower value): 0.969 (inactive) | normalized growth (S. cerevisiae deletion strains, locus YNL271C, strain bni1, stronger effect = lower value): 0.921 (inactive) | normalized growth (S. cerevisiae deletion strains, locus YNL298W, strain CLA4, stronger effect = lower value): 0.894 (active) | normalized growth (S. cerevisiae deletion strains, locus YNL307C, strain MCK1, stronger effect = lower value): 0.676 (active) | normalized growth (S. cerevisiae deletion strains, locus YNL322C, strain KRE1, stronger effect = lower value): 0.95 (inactive) | normalized growth (S. cerevisiae deletion strains, locus YNR052C, strain pop2, stronger effect = lower value): 0.882 (active) | normalized growth (S. cerevisiae deletion strains, locus YOL006C, strain TOP1, stronger effect = lower value): 0.396 (active) | normalized growth (S. cerevisiae deletion strains, locus YOL012C, strain htz1): 0.856 (inactive) | normalized growth (S. cerevisiae deletion strains, locus YOL147C, strain pex11, stronger effect = lower value): 0.904 (active) | normalized growth (S. cerevisiae deletion strains, locus YOR061W, strain CKA2, stronger effect = lower value): 0.942 (inactive) | normalized growth (S. cerevisiae deletion strains, locus YOR069W, strain VPS5, stronger effect = lower value): 0.909 (active) | normalized growth (S. cerevisiae deletion strains, locus YOR136W, strain idh2, stronger effect = lower value): 0.95 (inactive) | normalized growth (S. cerevisiae deletion strains, locus YOR144C, strain elg1, stronger effect = lower value): 0.924 (active) | normalized growth (S. cerevisiae deletion strains, locus YOR184W, strain ser1, stronger effect = lower value): 0.622 (active) | normalized growth (S. cerevisiae deletion strains, locus YOR231W, strain MKK1, stronger effect = lower value): 0.921 (inactive) | normalized growth (S. cerevisiae deletion strains, locus YOR316C, strain cot1, stronger effect = lower value): 0.953 (inactive) | normalized growth (S. cerevisiae deletion strains, locus YPL055C, strain LGE1, stronger effect = lower value): 0.752 (active) | normalized growth (S. cerevisiae deletion strains, locus YPL256C, strain CLN2, stronger effect = lower value): 0.932 (inactive) | normalized growth (S. cerevisiae deletion strains, locus YPR119W, strain clb2, stronger effect = lower value): 0.936 (inactive) | normalized growth (S. cerevisiae deletion strains, locus YPR141C, strain kar3, stronger effect = lower value): 0.978 (inactive) | normalized growth (S. cerevisiae deletion strains, locus YPR163C, strain tif3, stronger effect = lower value): 0.853 (active) | normalized growth (S. cerevisiae deletion strains, locus YPR167C, strain met16, stronger effect = lower value): 0.901 (active) | normalized growth (S. cerevisiae deletion strains, strain wtn01, stronger effect = lower value): 0.887 (active) | normalized growth (S. cerevisiae strains, strain wild type, stronger effect = lower value): 0.884 (active)
